Laboratory results taken from the supplement of paper PMC10981050.
Several values for one entry are separate records, joined by “and”; a condition that tells them apart may be missing. Equal values may be shown once. Where a name gives a salt, the structure may show the parent alone.

Legend:
Experiment in all cases: cell viability relative to vehicle control; higher = less cytotoxic
Settings in all cases: 10 µM
K562 = tested on: K562
Method in brief: (§1)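 After removal of identity-inconsistent compounds, the Selleck bioactive, kinase and epigenetic probe libraries were screened on CRISPR-edited mutant clones and isogenic wild-type clones of four leukaemia lines. Plates were 384-well, each well holding 2000 cells in 50 µL medium and receiving a single 10 µM acoustically dispensed dose. CellTiter-Glo luminescence was read 48 h later, after the supernatant was taken off. Genedata Screener was used to express viability as percent of the on-plate vehicle control.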

MARIMO = tested on: MARIMO
Method in brief: as §1

MOLM14 = tested on: MOLM14
Method in brief: as §1

OCI-AML2 = tested on: OCI-AML2
Method in brief: as §1

Row | Structure (SMILES) | cell viability (K562; SRSF2 genotype: SRSF2 P95H/wt) | cell viability (K562; SRSF2 genotype: SRSF2 wt/wt) [%] | cell viability (MARIMO; SRSF2 genotype: SRSF2 P95H/wt) [%] | cell viability (MARIMO; SRSF2 genotype: SRSF2 wt/wt) [%] | cell viability (MOLM14; SRSF2 genotype: SRSF2 P95H/wt) [%] | cell viability (MOLM14; SRSF2 genotype: SRSF2 wt/wt) [%] | cell viability (OCI-AML2; SRSF2 genotype: P95H/wt) [%] | cell viability (OCI-AML2; SRSF2 genotype: wt/wt) [%]
1 | CN(C)c1ccc2nc3c(C(=O)O)cc(=O)c(O)c-3oc2c1 [Gallocyanine] | 84.7% and 76.8% | 77.7 | 82.6 | 87.4 | 85.3 | 86.2 | 84 | 78.8
2 | O=C1C(Cl)=C(N2CCOCC2)C(=O)N1c1ccc(Cl)c(Cl)c1 | 97.9% and 96% | 97.4 | 88.2 | 109 | 87 | 94 | 83.3 | 96.4
3 | COc1ccccc1N1CCN(CCN2C(=O)CC3(CCCC3)CC2=O)CC1 [BMY 7378 Dihydrochloride] | 98.9% and 100% | 91.1 | 95.3 | 106 | 99.9 | 95.2 | 89.4 | 105
4 | CC[C@H]1OC(=O)C[C@@H](O)[C@H](C)[C@@H](O[C@@H]2O[C@H](C)[C@@H](O)[C@H](N(C)C)[C@H]2O)[C@@H](CCN2C[C@H](C)C[C@H](C)C2)C[C@@H](C)C(=O)/C=C/C(C)=C/[C@@H]1CO[C@@H]1O[C@H](C)[C@@H](O)[C@@H](OC)[C@H]1OC [Tilmicosin phosphate] | 102% | 108 | 98 | 103 | 106 | 101 | 108 | 112
5 | COCCCC/C(=N\OCCN)c1ccc(C(F)(F)F)cc1 [Fluvoxamine maleate] | 94.3% and 95.6% | 98.9 | 80.8 | 91.5 | 87.8 | 98 | 93.9 | 88.2
6 | O=C(O)CCC(=O)O [Succinic acid] | 90.3% and 88.2% | 88 | 83.8 | 96.1 | 93.1 | 93.6 | 85.1 | 97.5
7 | CCNC(=O)CCC/C=C\C[C@@H]1[C@@H](/C=C/[C@@H](O)CCc2ccccc2)[C@H](O)C[C@@H]1O [Bimatoprost] | 99.5% and 99.1% | 96.8 | 95.4 | 98.3 | 98.4 | 98.3 | 105 | 98.8
8 | CC(C)c1cc(-c2n[nH]c(=O)n2-c2ccc3c(ccn3C)c2)c(O)cc1O [Ganetespib (STA-9090)] | 21.6% and 26.6% | 28.1 | 31.8 | 27 | 2.31 | 2.65 | 19.4 | 21.1
9 | O=c1oc2c(O)c(O)cc3c(=O)oc4c(O)c(O)cc1c4c23 [Ellagic acid] | 92.7% and 105% | 93.7 | 96.3 | 105 | 106 | 103 | 101 | 101
10 | Cc1cc(C)cc(Oc2ccc(CNC(=O)[C@H](C)N)cc2C)c1 | 85.9% and 95.5% | 93.9 | 86.5 | 87.8 | 78.1 | 94.3 | 75.5 | 83.3
11 | C=CC(=O)N1CCC(Oc2cc3c(Nc4ccc(Cl)c(Cl)c4F)ncnc3cc2OC)CC1 [Poziotinib (HM781-36B)] | 56% and 63.7% | 65.6 | 71.9 | 72.6 | 53.4 | 58 | 73.7 | 66.7
12 | Cc1cc(F)c(Nc2ncnc3cc(OCc4ccccc4)ccc23)cc1O | 82.7% and 95.5% | 94.6 | 73.6 | 97.9 | 93.3 | 102 | 71.2 | 81
13 | C=CCn1c(=O)c2cnc(Nc3ccc(N4CCN(C)CC4)cc3)nc2n1-c1cccc(C(C)(C)O)n1 | 8.01% and 13.9% | 10.5 | 11.7 | 6.8 | 11.6 | 4.1 | 9.17 | 8.01
14 | CCC(C(=O)O)c1ccc(N2Cc3ccccc3C2=O)cc1 (centres undefined) [Indobufen] | 92.1% and 90.3% | 102 | 91.3 | 100 | 96.6 | 101 | 92.2 | 98.3
15 | O=C1CCc2ccc(O)cc2N1 [7-Hydroxy-3,4-dihydrocarbostyril] | 110% and 104% | 102 | 105 | 112 | 107 | 103 | 101 | 107
16 | CS(=O)(=O)c1ccc(-c2nnc(/C=C/c3nnc(-c4ccc(C#N)cc4)o3)n2-c2ccccc2Cl)nc1 | 105% and 94.2% | 101 | 104 | 108 | 106 | 103 | 99 | 110
17 | Cc1nc(C)c(C)nc1C [Ligustrazine hydrochloride] | 97.2% and 97.7% | 91.8 | 89.8 | 102 | 95.8 | 98.7 | 87.8 | 107
18 | CN[C@H]1CN(c2ccc3c(=O)c(C(=O)O)cn(-c4nccs4)c3n2)C[C@@H]1OC [Voreloxin (SNS-595) hydrochloride] | 74% and 88.4% | 79.8 | 20.8 | 36 | 21.3 | 7.31 | 15.6 | 19.9
19 | C=C(C)[C@@H]1CCC2=CC(=O)C[C@@H](C)[C@]2(C)C1 [Nootkatone] | 104% and 105% | 107 | 100 | 95.4 | 105 | 103 | 107 | 103

Row | Structure (SMILES) | cell viability (K562; SRSF2 genotype: SRSF2 P95H/wt) | cell viability (K562; SRSF2 genotype: SRSF2 wt/wt) [%] | cell viability (MARIMO; SRSF2 genotype: SRSF2 P95H/wt) [%] | cell viability (MARIMO; SRSF2 genotype: SRSF2 wt/wt) [%] | cell viability (MOLM14; SRSF2 genotype: SRSF2 P95H/wt) [%] | cell viability (MOLM14; SRSF2 genotype: SRSF2 wt/wt) [%] | cell viability (OCI-AML2; SRSF2 genotype: P95H/wt) [%] | cell viability (OCI-AML2; SRSF2 genotype: wt/wt) [%]
20 | C[C@](N)(Cc1ccc(O)c(O)c1)C(=O)O [Methyldopa (Aldomet)] | 90.6% and 100% | 100 | 97.2 | 104 | 98.3 | 101 | 98.4 | 96.6
21 | CC#Cc1cncc(-c2ccc3c(c2)C2(N=C(C)C(N)=N2)C2(CCC(OC)CC2)C3)c1 (centres undefined) | 108% and 98.5% | 107 | 100 | 103 | 98 | 98.9 | 88.8 | 93.1
22 | C[C@H](O)[C@H](O)[C@@H](O)[C@@H](O)C=O [L (+)-Rhamnose Monohydrate] | 99.9% and 97.2% | 100 | 102 | 106 | 99 | 105 | 99.3 | 94.1
23 | Cc1ccc2c(c1)C(=O)C1(O)CCN(c3ccccc3)C1=N2 (single isomer, unassigned; (-)) [(-)-Blebbistatin] | 93.5% and 92.5% | 94 | 88.4 | 98.6 | 61.3 | 60.7 | 80.5 | 90.4
24 | O=C(c1cncc(Br)c1)N1CCC(N2CCCC2)CC1 | 103% and 100% | 98.7 | 106 | 100 | 101 | 101 | 104 | 120
25 | COc1ccccc1OCC(O)CO (centres undefined) [Guaifenesin (Guaiphenesin)] | 106% and 104% | 107 | 103 | 108 | 107 | 109 | 105 | 118
26 | COC(=O)Nc1nc2cc(C(=O)c3cccs3)ccc2[nH]1 [Nocodazole] | 12.2% and 32.6% | 34.7 | 7.65 | 8.94 | 1.15 | 3.4 | 5.25 | 7.85
27 | COc1ccccc1OCC(O)CN1CCN(CC(=O)Nc2c(C)cccc2C)CC1 (centres undefined) [Ranolazine dihydrochloride] | 92.7% and 97.6% | 101 | 96.7 | 103 | 98.8 | 100 | 102 | 111
28 | c1cn2cc(-c3ccc4cn[nH]c4c3)nc(Nc3ccc(N4CCOCC4)cc3)c2n1 [Entospletinib (GS-9973)] | 89.8% and 84.7% | 95.7 | 89.5 | 89.9 | 79 | 95.6 | 92.5 | 85.6
29 | COc1cc2c(cc1OC)[C@@H]1Cc3ccc(OC)c(OC)c3CN1CC2 [Rotundine] | 87.8% and 98.4% | 101 | 98.2 | 91.1 | 94 | 95.2 | 95.1 | 90.4
30 | COc1ccc2c(c1)c(CC(=O)O)c(C)n2C(=O)c1ccc(Cl)cc1 [Indometacin Sodium] | 97.1% and 90.1% | 101 | 96.7 | 103 | 105 | 101 | 98.3 | 110
31 | Cc1ccnc2c1NC(=O)c1cccnc1N2C1CC1 [Nevirapine (Viramune)] | 101% and 89.6% | 95.5 | 93.3 | 99.3 | 89.9 | 0.15 | 91.6 | 104
32 | N[C@@H](CSC(c1ccccc1)(c1ccccc1)c1ccccc1)C(=O)O | 43.2% and 34.9% | 34.4 | 7.81 | 4.29 | 8.53 | 2.73 | 7.71 | 11.8
33 | CCCCCCCCC[C@H](O)CC(=O)CCc1ccc(O)c(OC)c1 [10-Gingerol] | 92.4% and 91.5% | 98.5 | 91.1 | 92.4 | 90 | 94 | 82.5 | 82.4
34 | CC(=O)Nc1ccc(OC(=O)c2ccccc2OC(C)=O)cc1 [Benorylate] | 102% | 98.9 | 104 | 100 | 104 | 101 | 107 | 108
35 | Oc1c(F)cc(-c2cnccc2-c2ccc(N3CCOCC3)cc2)cc1F | 101% and 106% | 105 | 97.5 | 92.6 | 75.5 | 104 | 120 | 103
36 | CC(C)(N)C(=O)N[C@H](COCc1ccccc1)C(=O)N1CCC2(CC1)CN(S(C)(=O)=O)c1ccccc12 [Ibutamoren mesylate] | 91.5% and 97.4% | 90 | 81.1 | 92 | 80.1 | 89.5 | 82.3 | 78.9
37 | Cc1cn([C@@H]2C[C@@H](O)[C@H](CO)O2)c(=O)[nH]c1=O [Telbivudine (Sebivo, Tyzeka)] | 96.7% and 104% | 101 | 105 | 102 | 99.2 | 108 | 113 | 102
38 | CC(=O)Cc1cc(=O)c2c(C)cc(O)c([C@@H]3O[C@H](CO)[C@@H](O)[C@H](O)[C@H]3O)c2o1 [Aloesin] | 101% and 97.6% | 102 | 102 | 104 | 109 | 101 | 105 | 105
